Measurements reported in PubChem BioAssay (NCATS).
A number with no mark means an inactive call. Inconclusive results are not listed. Calls of active or inactive are those of the source. Calls come from the whole dose curve; as a rule, active = well fitted curve in the direction sought with a large enough effect; inconclusive = small, poorly fitted or top-dose-only effect, or another doubt; inactive = no such curve, though single readings can be large; an effect the other way counts as inactive or inconclusive.

biological target: Cytochrome P450 3A4 (Homo sapiens) (UniProt P08684); assay: qHTS Assay for Inhibitors and Substrates of Cytochrome P450 3A4 (AID 884); details: recombinant CYP3A4, Luciferin-PPXE luminescence; series mostly up to 57.1 µM; activity change, negative = inhibition: at the top concentration; note: nearly all actives have a fitted effect of over 50% in size; note: potency is the fitted concentration of half-maximal effect; for activity change, negative = inhibition: % is set by controls: 0 for no effect and ±100 for the full control effect
Summary of the method: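 20 nM human CYP3A4 with 25 uM Luciferin-PPXE (at KM) in 200 mM KPO4, preincubated 10 min with compound; NADPH regeneration started a 60 min RT reaction. Luciferin detected by luminescence, normalized to 57 uM ketoconazole as full inhibition.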

Cytochrome P450 3A4 (Homo sapiens), sequence (P08684 whole entry, looked up): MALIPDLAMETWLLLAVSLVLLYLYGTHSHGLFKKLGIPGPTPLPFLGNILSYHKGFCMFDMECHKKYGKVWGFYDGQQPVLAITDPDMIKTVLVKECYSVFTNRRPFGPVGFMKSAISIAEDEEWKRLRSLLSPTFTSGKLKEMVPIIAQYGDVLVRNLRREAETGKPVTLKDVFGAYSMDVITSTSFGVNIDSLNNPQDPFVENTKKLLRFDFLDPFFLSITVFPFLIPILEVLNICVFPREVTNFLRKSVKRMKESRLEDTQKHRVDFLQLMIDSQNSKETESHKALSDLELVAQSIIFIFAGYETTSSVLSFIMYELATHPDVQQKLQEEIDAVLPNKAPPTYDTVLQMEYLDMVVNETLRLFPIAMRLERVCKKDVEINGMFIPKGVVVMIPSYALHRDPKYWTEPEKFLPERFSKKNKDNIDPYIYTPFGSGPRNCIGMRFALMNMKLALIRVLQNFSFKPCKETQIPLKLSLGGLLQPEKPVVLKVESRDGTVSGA

Compound | activity change, negative = inhibition | Potency
CC1CCC2C(C)(C)C3CC12CC[C@]3(C)O (stereo partly specified) | -9.46% | –
O=C1OC(C(O)CO)C(O)=C1O (stereo unspecified) | 1.65% | –
CC1c2cccc(O)c2C(O)=C2C(=O)[C@]3(O)C(O)=C(C(N)=O)C(=O)C(N(C)C)C3C(O)C21 (stereo partly specified) | -5.65% | –
COc1c2ccoc2c(OC)c2oc(=O)ccc12 | – | 2000 nM (active)
CO[C@@]1(NC(=O)Cc2cccs2)C(=O)N2C(C(=O)O)=C(COC(N)=O)CSC21 (stereo partly specified) | -10.5% | –
O=C(O)/C=C/C=C/c1ccccc1 | -15.2% | –
OCC(O)C(O)C(O)C(O)C(O)CO (stereo unspecified) | -6.77% | –
C=C1CCC2C(CC2(C)C)C(=O)CCC1O (stereo unspecified) | – | 2000 nM (active)
C[C@]12CCC(=O)C=C1CCC1C2C(O)C[C@]2(C)C1CC[C@]2(O)C(=O)COC(=O)CCC(=O)O (stereo partly specified) | -4.72% | –
CC(=O)c1ccc[nH]1 | -3.07% | –
O=C(O)c1cc2ccccc2[nH]1 | -4.37% | –
CC1C(NC(=O)/C(=N/OC(C)(C)C(=O)O)c2csc(N)n2)C(=O)N1S(=O)(=O)O (stereo unspecified) | -25.2% | –
COc1ccc2cc1Oc1ccc(cc1)CC1c3cc(c(OC)cc3CCN1C)Oc1c(OC)c(OC)cc3c1C(C2)N(C)CC3 (stereo unspecified) | -24.6% | –
CC1CC[C@@]23CCC4(C)[C@@]5(C)CCC6C(C)(C)C(=O)CC[C@@]6(C)C5C=C[C@@]4(OC2=O)C3C1C (stereo partly specified) | -27.2% | –
COc1cc(C(C)=O)cc(OC)c1O | -10.1% | –
COc1cc(OC)c2c(=O)c(-c3ccccc3)coc2c1 | – | 15800 nM (active)
CC1O[C@@H](O[C@@H]2C(O)C[C@H](O[C@@H]3C(O)C[C@@H](OC4CC[C@@]5(C)C6CC[C@]7(C)C(C8=CC(=O)OC8)CC[C@@]7(O)C6CC[C@@H]5C4)OC3C)OC2C)CC(O)[C@H]1O (stereo partly specified) | -4.05% | –
NC(N)=N/N=C\c1c(Cl)cccc1Cl | -16.8% | –
CC(=O)OCC(=O)[C@@]1(O)CCC2C3CCC4=CC(=O)CC[C@]4(C)C3C(=O)C[C@]21C (stereo partly specified) | -6.69% | –
O=c1[nH]cnc2c1ncn2C1CC(O)C(CO)O1 (stereo unspecified) | -5.57% | –
O[N+]1=CC=CCC1=S.On1ccccc1=S.[Zn] | -8.55% | –
COc1c2ccoc2cc2oc(C)cc(=O)c12 | – | 3160 nM (active)
Cc1onc(-c2c(Cl)cccc2Cl)c1C(=O)NC1C(=O)N2C1SC(C)(C)C2C(=O)O (stereo unspecified) | -13.3% | –
C=C1c2cccc(O)c2C(O)=C2C(=O)[C@]3(O)C(O)=C(C(N)=O)C(=O)C(N(C)C)C3C(O)C12 (stereo partly specified) | -8.36% | –
CC(CCC(=O)O)C1CCC2C3C(=O)CC4CC(=O)CC[C@@]4(C)C3CC(=O)[C@]12C (stereo partly specified) | -12.3% | –

biological target: Cytochrome P450 3A4 (Homo sapiens) (UniProt P08684); assay: qHTS Assay for Activators of Cytochrome P450 3A4 (AID 885); details: recombinant CYP3A4, Luciferin-PPXE luminescence, 60 min; series mostly up to 57.1 µM; activity change, positive = activation: at the top concentration; note: nearly all actives have a fitted effect of over 65% in size
Summary of the method: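 Signal was normalized against complete inhibition by 57 uM ketoconazole. The reaction used 20nM CYP3A4 with 25uM Luciferin-PPXE, 10-min compound preincubation and a 60-min NADPH-supported step at RT.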

Compound | activity change, positive = activation
CC(=O)OC1CC2C(C)(C)C(=O)CC[C@]2(C)C2CC[C@]3(C)C(=CC(=O)OC3c3ccoc3)[C@]12C (stereo partly specified) | -87.8%
COc1ccc(-c2cc(=O)c3c(OC(C)=O)cc(OC(C)=O)cc3o2)cc1 | -67.5%
COc1c2ccoc2c(OC)c2oc(=O)ccc12 | -94.6%
C=C1CCC2C(CC2(C)C)C(=O)CCC1O (stereo unspecified) | -77.7%
COc1cc(OC)c2c(=O)c(-c3ccccc3)coc2c1 | -69.2%
COc1c2ccoc2cc2oc(C)cc(=O)c12 | -89.2%

system: not listed separately; assay: Confirmation and Secondary Assay for Modulators of Hemoglobin Beta Chain Splicing at IVS2 654 locus (AID 910); details: HeLa EGFP-654 splicing reporter, GFP fluorescence, 48 h; series mostly up to 46.1 µM; activation (splicing correction): at the top concentration;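 note: per-well total GFP intensity by laser scanning cytometry after 2-day treatment; % of control where 0% means no effect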
Summary of the method: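 HeLa cells stably carrying EGFP interrupted by mutant beta-globin IVS2-654 intron (CMV-driven) were treated with compound for 2 days at 37C; corrected splicing was scored as total peak GFP intensity per well (488 nm excitation, 500-520 nm emission).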

Compound | activation (splicing correction)
CN(N=O)C(=O)N[C@H]1C(O)C(O)C(CO)O[C@@H]1O (stereo partly specified) | 0.851%
Nc1nc(=O)n(C2OC(CO)C(O)C2O)cc1Cl (stereo unspecified) | 1.12% [at 38.3 µM]
Nc1nc2c(ncn2C2CC(O)C(CO)O2)c(=O)[nH]1 (stereo unspecified) | 0.882% [at 38.3 µM]
O=c1c(-c2ccc(O)cc2)coc2c(C3OC(CO)C(O)C(O)C3O)c(O)ccc12 (stereo unspecified) | 0.573%
CC1(C)CC[C@]2(C(=O)O)CC[C@@]3(C)C(=CCC4[C@@]5(C)CCC(O)C(C)(C)C5CC[C@@]43C)C2C1 (stereo partly specified) | -3.73%
CSCCC(N)C(=O)NC(CC(C)C)C(=O)NC(Cc1ccccc1)C(=O)O (stereo unspecified) | -0.105% [at 38.3 µM]
C=C1C(=O)C23C(O)C1CCC2[C@]12COC3(O)C(O)C1C(C)(C)CC[C@H]2O (stereo partly specified) | 22.5%
Cc1cc(O)c(C)c(O)c1C(=O)O | 0.972%
COc1ccc(-c2cc(=O)c3c(OC(C)=O)cc(OC(C)=O)cc3o2)cc1 | -8.15%
O=C(O)C(S)[C@@H](S)C(=O)O (stereo partly specified) | 9.1%
CC1CCC2C(C)(C)C3CC12CC[C@]3(C)O (stereo partly specified) | -2.15% [at 38.3 µM]
CC1c2cccc(O)c2C(O)=C2C(=O)[C@]3(O)C(O)=C(C(N)=O)C(=O)C(N(C)C)C3C(O)C21 (stereo partly specified) | 2.67%
COc1c2ccoc2c(OC)c2oc(=O)ccc12 | -2.11% [at 38.3 µM]
O=C(O)/C=C/C=C/c1ccccc1 | 5.28% [at 38.3 µM]
OCC(O)C(O)C(O)C(O)C(O)CO (stereo unspecified) | 0.369% [at 38.3 µM]
C=C1CCC2C(CC2(C)C)C(=O)CCC1O (stereo unspecified) | 1.9% [at 38.3 µM]
C[C@]12CCC(=O)C=C1CCC1C2C(O)C[C@]2(C)C1CC[C@]2(O)C(=O)COC(=O)CCC(=O)O (stereo partly specified) | -0.0003%
O=C(O)c1cc2ccccc2[nH]1 | 8.07%
CC1C(NC(=O)/C(=N/OC(C)(C)C(=O)O)c2csc(N)n2)C(=O)N1S(=O)(=O)O (stereo unspecified) | 10.3%
COc1ccc2cc1Oc1ccc(cc1)CC1c3cc(c(OC)cc3CCN1C)Oc1c(OC)c(OC)cc3c1C(C2)N(C)CC3 (stereo unspecified) | -4.57%
COc1cc(C(C)=O)cc(OC)c1O | -2.61% [at 38.3 µM]
COc1cc(OC)c2c(=O)c(-c3ccccc3)coc2c1 | -0.0562% [at 38.3 µM]
CC1O[C@@H](O[C@@H]2C(O)C[C@H](O[C@@H]3C(O)C[C@@H](OC4CC[C@@]5(C)C6CC[C@]7(C)C(C8=CC(=O)OC8)CC[C@@]7(O)C6CC[C@@H]5C4)OC3C)OC2C)CC(O)[C@H]1O (stereo partly specified) | -5.32%
CC(=O)OCC(=O)[C@@]1(O)CCC2C3CCC4=CC(=O)CC[C@]4(C)C3C(=O)C[C@]21C (stereo partly specified) | 0.495%
O=c1[nH]cnc2c1ncn2C1CC(O)C(CO)O1 (stereo unspecified) | 0.685% [at 38.3 µM]
O[N+]1=CC=CCC1=S.On1ccccc1=S.[Zn] | -7.11%
COc1c2ccoc2cc2oc(C)cc(=O)c12 | -0.985% [at 38.3 µM]
Cc1onc(-c2c(Cl)cccc2Cl)c1C(=O)NC1C(=O)N2C1SC(C)(C)C2C(=O)O (stereo unspecified) | 5.24%
C=C1c2cccc(O)c2C(O)=C2C(=O)[C@]3(O)C(O)=C(C(N)=O)C(=O)C(N(C)C)C3C(O)C12 (stereo partly specified) | 2.01%
CC(CCC(=O)O)C1CCC2C3C(=O)CC4CC(=O)CC[C@@]4(C)C3CC(=O)[C@]12C (stereo partly specified) | -1.49%
